A number with no mark means an inactive call. For some assays here: Measured potencies and affinities stand elsewhere. Activity calls are given as the source filed them. Unless noted, no rule for the calls is given here.
Columns and labels:
[1] = antimalarial activity against Dd2 strain (AID 2302;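 active = growth inhibition above 50% at the single 2 µM test dose, taken to imply half-maximal potency below 2 µM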;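 also: 0% = DMSO untreated growth and 100% = chloroquine plus artemisinin killed control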); conditions: P. falciparum Dd2 in RBCs, LDH growth readout, 72 h; at 2 µM; hits give high values
[2] = HepG2 cytotoxicity, primary screen, cytotoxicity control for P. falciparum antimalarial project, cell-based, ATP luminescence (AID 2303;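 active = inhibition above 50%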;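 also: 0% = DMSO wells and 100% = digitonin-killed cells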); conditions: HepG2 viability, 24-48 h, at 10 µM, hits give high values
[3] = molecular target: L-lactate dehydrogenase (Plasmodium falciparum (isolate CDC / Honduras)) (UniProt Q27743); test: PfLDH activity inhibition – cell lysate, 3D7 strain, counter-screen for P. falciparum growth inhibition project (AID 2304);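 also: 0% = vehicle and 100% = reference inhibitor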; conditions: P. falciparum 3D7 crude extract, LDH APAD/NBT absorbance; at 2 µM; hits give high values
Chain of L-lactate dehydrogenase (Plasmodium falciparum (isolate CDC / Honduras)) (Q27743 whole entry, looked up): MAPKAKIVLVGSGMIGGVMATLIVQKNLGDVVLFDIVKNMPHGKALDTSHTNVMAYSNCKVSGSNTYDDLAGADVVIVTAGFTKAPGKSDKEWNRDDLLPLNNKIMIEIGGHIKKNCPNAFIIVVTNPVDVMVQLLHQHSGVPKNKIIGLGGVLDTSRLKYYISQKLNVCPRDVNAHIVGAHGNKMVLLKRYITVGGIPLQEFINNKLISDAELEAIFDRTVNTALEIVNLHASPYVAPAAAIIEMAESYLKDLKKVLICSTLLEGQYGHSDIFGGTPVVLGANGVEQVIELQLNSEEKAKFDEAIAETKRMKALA

[4] = inhibition of 3D7 malaria parasite growth – strain 3D7 (AID 2306);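 also: 0% = DMSO wells and 100% = chloroquine plus artemisinin control wells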; conditions: P. falciparum 3D7 erythrocytic growth, LDH absorbance, 72 h; at 2 µM; hits give high values
[5] = molecular target: Calcium-dependent protein kinase 1 (Plasmodium falciparum (isolate 3D7)) (UniProt P62344); test: PfCDPK1 kinase inhibitors, biochemical, TCAMS library (AID 1159585; cut-off not given, nearly all actives have IC50 up to about 0.98 µM;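 also: inhibitors leave more ATP so luminescence rises with inhibition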); conditions: recombinant PfCDPK1, Kinase-Glo ATP depletion luminescence
Chain of Calcium-dependent protein kinase 1 (Plasmodium falciparum (isolate 3D7)) (P62344 whole entry, looked up): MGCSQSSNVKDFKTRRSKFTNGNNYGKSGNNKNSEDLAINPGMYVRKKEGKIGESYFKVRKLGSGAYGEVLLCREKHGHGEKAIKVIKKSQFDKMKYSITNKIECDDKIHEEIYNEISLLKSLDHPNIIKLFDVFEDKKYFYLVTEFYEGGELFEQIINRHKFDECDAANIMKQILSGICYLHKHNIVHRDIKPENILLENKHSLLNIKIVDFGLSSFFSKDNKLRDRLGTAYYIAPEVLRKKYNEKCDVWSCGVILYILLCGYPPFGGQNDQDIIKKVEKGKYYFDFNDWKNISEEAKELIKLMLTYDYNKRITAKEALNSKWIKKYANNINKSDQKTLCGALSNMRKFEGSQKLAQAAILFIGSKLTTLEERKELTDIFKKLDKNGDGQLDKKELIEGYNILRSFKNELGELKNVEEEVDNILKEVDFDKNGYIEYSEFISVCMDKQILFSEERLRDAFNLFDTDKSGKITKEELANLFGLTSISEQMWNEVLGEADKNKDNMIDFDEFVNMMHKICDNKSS

[6] = molecular target: Plasmodium falciparum protein kinase 6 (PK6, PF3D7_1337100) (UniProt Q8IDW1); test: PfPK6 kinase inhibitors, biochemical, TCAMS library (AID 1159586); conditions: recombinant PfPK6, Kinase-Glo ATP depletion luminescence
Chain of Plasmodium falciparum protein kinase 6 (PK6, PF3D7_1337100) (Q8IDW1 1-305): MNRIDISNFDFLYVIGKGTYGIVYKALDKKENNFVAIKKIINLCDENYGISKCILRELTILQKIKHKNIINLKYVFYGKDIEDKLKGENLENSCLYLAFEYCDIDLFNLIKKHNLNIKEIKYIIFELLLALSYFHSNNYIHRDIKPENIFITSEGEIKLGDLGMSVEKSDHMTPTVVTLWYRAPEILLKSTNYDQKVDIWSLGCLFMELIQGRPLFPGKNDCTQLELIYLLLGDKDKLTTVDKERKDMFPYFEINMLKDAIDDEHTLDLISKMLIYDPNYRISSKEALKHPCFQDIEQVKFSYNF

[7] = molecular target: Protein kinase 7 (PK7), Plasmodium falciparum 3D7 (PF3D7_0213400) (UniProt Q7YTF7); test: inhibition of Plasmodium PK7 catalytic activity – biochemical, TCAMS antimalarial set, Kinase-Glo luminescence (AID 1159587); conditions: recombinant PfPK7, Kinase-Glo ATP depletion luminescence
Chain of Protein kinase 7 (PK7), Plasmodium falciparum 3D7 (PF3D7_0213400) (Q7YTF7 1-343): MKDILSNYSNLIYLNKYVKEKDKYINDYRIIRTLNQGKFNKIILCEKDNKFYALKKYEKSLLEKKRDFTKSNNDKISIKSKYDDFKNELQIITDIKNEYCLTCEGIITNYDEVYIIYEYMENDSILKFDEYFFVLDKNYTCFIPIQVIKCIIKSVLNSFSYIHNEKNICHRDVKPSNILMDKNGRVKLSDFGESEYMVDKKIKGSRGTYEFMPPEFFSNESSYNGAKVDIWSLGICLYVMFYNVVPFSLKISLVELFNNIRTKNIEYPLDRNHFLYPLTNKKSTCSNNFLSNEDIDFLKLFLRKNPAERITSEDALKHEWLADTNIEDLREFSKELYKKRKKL

[8] = molecular target: Calcium-dependent protein kinase 4 (Plasmodium falciparum (isolate 3D7)) (UniProt Q8IBS5); test: PfCDPK4 kinase inhibitors, biochemical, TCAMS library (AID 1159588; cut-off not given, nearly all actives have IC50 up to about 0.91 µM); conditions: recombinant PfCDPK4, Kinase-Glo ATP depletion luminescence
Chain of Calcium-dependent protein kinase 4 (Plasmodium falciparum (isolate 3D7)) (Q8IBS5 whole entry, looked up): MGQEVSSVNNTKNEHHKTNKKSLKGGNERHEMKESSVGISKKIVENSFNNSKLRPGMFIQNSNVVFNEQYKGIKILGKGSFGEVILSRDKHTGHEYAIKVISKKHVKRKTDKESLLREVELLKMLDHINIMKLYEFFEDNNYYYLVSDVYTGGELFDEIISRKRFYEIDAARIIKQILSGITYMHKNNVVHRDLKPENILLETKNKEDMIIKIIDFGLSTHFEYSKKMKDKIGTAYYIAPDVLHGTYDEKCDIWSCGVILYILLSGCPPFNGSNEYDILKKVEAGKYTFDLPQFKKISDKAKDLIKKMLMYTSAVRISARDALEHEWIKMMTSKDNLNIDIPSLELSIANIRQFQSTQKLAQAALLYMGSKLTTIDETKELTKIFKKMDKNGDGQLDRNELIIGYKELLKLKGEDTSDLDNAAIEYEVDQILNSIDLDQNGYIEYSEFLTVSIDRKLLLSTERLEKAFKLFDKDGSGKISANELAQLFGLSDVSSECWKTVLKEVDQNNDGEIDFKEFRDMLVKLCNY

Row | SMILES | growth inhibition [1] | inhibition [2] | inhibition [3] | growth inhibition [4] | outcome [5] | outcome [6] | outcome [7] | outcome [8]
1 | Cc1[nH]c(C)c(-c2ccc(-c3cccc(OC(F)(F)F)c3)nc2)c(=O)c1Cl | 97% (active) | 30% | -2% | 98% (active) | inactive | inactive | inactive | inactive
2 | CC(=O)Nc1ccc(C#Cc2ccc(-c3c(C)[nH]c(C)c(Cl)c3=O)cc2)cc1 | 78% (active) | -3% | -7% | 90% (active) | inactive | inactive | inactive | inactive
3 | CN(CCC1CCN(C(=O)/C=C/c2ccc(Cl)c(Cl)c2)CC1)C1CCC(c2c[nH]c3ccccc23)CC1 (stereo not given) | 9% | 57% (active) | -5% | 87% (active) | inactive | inactive | inactive | inactive
4 | CC(C)c1ccc(NC(=O)c2ccc(CN3CCCN(Cc4cccc(O)c4)CC3)cc2)cc1 | 58% (active) | 51% (active) | -4% | 100% (active) | inactive | inactive | inactive | inactive
5 | O=C(Nc1ccccc1)c1cccc(Nc2nccc(Nc3ccc(Oc4ccccc4)cc3)n2)c1 | 11% | 6% | -1% | 98% (active) | inactive | inactive | inactive | inactive
6 | Cc1cccc2c(N=NC(=S)N(C)C)c(O)[nH]c12 | 59% (active) | 48% | -5% | 96% (active) | inactive | inactive | inactive | inactive
7 | O=C(/C=C/c1ccc(Cl)c(Cl)c1)N1CCC(CCN2CCc3[nH]c4ccccc4c3C2)CC1 | -1% | 22% | -3% | 96% (active) | inactive | inactive | inactive | inactive
8 | Nc1nc(N)c2c(CCc3ccc(Cl)c(Cl)c3)cccc2n1 | 83% (active) | 51% (active) | 6% | 101% (active) | inactive | inactive | inactive | inactive
9 | Cc1nc(-c2ccc(-c3ccc(C(=O)Nc4ccc(Cl)c(N5CCN(C)CC5)c4)cc3)c(C)c2)no1 | 47% | 23% | 4% | 101% (active) | inactive | inactive | inactive | inactive
10 | Nc1ccn([C@@H]2O[C@H](COC(c3ccccc3)(c3ccccc3)c3ccccc3)[C@@H](O)[C@@H]2O)c(=O)n1 | 2% | 26% | 1% | 93% (active) | inactive | inactive | inactive | inactive
11 | CCOc1cc(NCCCNc2ncc([N+](=O)[O-])cc2C)nc2ccccc12 | 64% (active) | 10% | 2% | 84% (active) | inactive | inactive | inactive | inactive
12 | CC(C)NC(=O)c1cccc(-c2cccc(OCCN3CCSCC3c3ccccc3)c2)c1 (stereo not given) | 45% | 24% | 2% | 89% (active) | inactive | inactive | inactive | inactive
13 | CCN1CCC(N(Cc2ccc(-c3ccc(C(F)(F)F)cc3)cc2)C(=O)Cn2c(SCc3cccc(F)c3F)cc(=O)c3ccccc32)C1 (stereo not given) | 91% (active) | 42% | 5% | 90% (active) | inactive | inactive | inactive | inactive
14 | COc1ccc(C(F)(F)F)cc1N1CCN(CCCCNC(=O)c2ccc(NC(=O)c3ccc(Cl)cc3)cc2)CC1 | 1% | 12% | 8% | 94% (active) | inactive | inactive | inactive | inactive
15 | COc1ccc(-c2ccc(CNC(=O)c3ccc(C#N)cc3)c(F)c2)cc1CN1CCCN(C)CC1 | 1% | 6% | -10% | 90% (active) | inactive | inactive | inactive | inactive
16 | Cc1ccccc1C1CCN(C2CCC(NC(=O)c3ccc(-c4ccccc4F)o3)CC2)CC1 (stereo not given) | 66% (active) | 42% | 1% | 99% (active) | inactive | inactive | inactive | inactive
17 | CCOC(=O)N[C@@H]1CN[C@@H](C#Cc2cc3c(Nc4ccc(OCc5cccc(F)c5)c(Cl)c4)ncnc3s2)C1 | 13% | 8% | -3% | 86% (active) | inactive | inactive | inactive | inactive
18 | CCCS(=O)(=O)c1nc(S(=O)(=O)c2ccc(Cl)cc2)c(N2CCCCC2)s1 | 34% | 3% | -3% | 87% (active) | inactive | inactive | inactive | inactive
19 | O=C(Nc1ccc(Cl)cc1)c1cccc2[nH]c(C(F)(F)F)nc12 | 98% (active) | 84% (active) | -6% | 93% (active) | inactive | inactive | inactive | inactive
20 | O=C(Nc1ccccc1O)c1ccc(S(=O)(=O)c2ccc(Cl)cc2)cc1 | 85% (active) | 18% | -7% | 90% (active) | inactive | inactive | inactive | inactive

Row | SMILES | growth inhibition [1] | inhibition [2] | inhibition [3] | growth inhibition [4] | outcome [5] | outcome [6] | outcome [7] | outcome [8]
21 | Cc1cc(OC(C)C(=O)N2CCc3ccccc32)ccc1Cl (stereo not given) | 54% (active) | 20% | 6% | 89% (active) | inactive | inactive | inactive | inactive
22 | COc1ccc(C2CCC(NCCCCNC(=O)c3ccc(NC(=O)c4ccc(Cl)cc4)cc3)CC2)cc1 (stereo not given) | 7% | 23% | -6% | 99% (active) | inactive | inactive | inactive | inactive
23 | CCN(CC)CCN(Cc1ccc(-c2ccc(C(F)(F)F)cc2)cc1)C(=O)Cn1c(SCc2ccc(F)cc2)cc(=O)c2ccccc21 | 70% (active) | 50% (active) | -5% | 101% (active) | inactive | inactive | inactive | inactive
24 | Cc1cc(NC(=O)NCCN2CCC(NC(=O)c3ccc(F)cc3)CC2)c2ccccc2n1 | 76% (active) | -6% | -2% | 99% (active) | inactive | inactive | inactive | inactive
25 | Nn1c(=O)oc2ccc(Cl)cc2c1=O | 96% (active) | 4% | -5% | 97% (active) | inactive | inactive | inactive | inactive
26 | CCNC(=O)Nc1ccc(-c2cccc(-c3nc4c(C)cccc4[nH]3)c2)cc1 | 34% | 16% | -8% | 91% (active) | inactive | inactive | inactive | inactive
27 | O=S(=O)(c1ccc(Oc2ccccc2)cc1)N(CCC(O)(C(F)(F)F)C(F)(F)F)Cc1cccc(O)c1 | 99% (active) | -13% | 5% | 102% (active) | inactive | inactive | inactive | inactive
28 | COCCN1CCN(Cc2ccc(-c3ccc(-c4nc5ccc(F)cc5[nH]4)cc3)cc2)CC1 | 99% (active) | 25% | -2% | 101% (active) | inactive | inactive | inactive | inactive
29 | Cc1cccc2[nH]c(-c3cccc(-c4cccc(CNCCc5ccncc5)c4)c3)nc12 | 99% (active) | 20% | -2% | 101% (active) | inactive | inactive | inactive | inactive
30 | Oc1c(Cl)cc(Nc2nccc(Nc3ccc(Oc4ccccc4)cc3)n2)cc1Cl | 26% | 8% | -5% | 99% (active) | inactive | inactive | inactive | inactive
31 | Fc1ccc2nc(-c3cccc(-c4cccc(CNCC5CCCO5)c4)c3)[nH]c2c1 (stereo not given) | 94% (active) | 40% | 3% | 99% (active) | inactive | inactive | inactive | inactive
32 | CCN(CCCN1CCCCC1)c1cc(C)nc(Nc2ccc(C)cc2)n1 | 10% | 17% | -1% | 101% (active) | inactive | inactive | inactive | inactive
33 | Cc1c(CCc2cccc(F)c2F)[nH]c2ccccc2c1=O | 90% (active) | 41% | 2% | 91% (active) | inactive | inactive | inactive | inactive
34 | COc1ccc(N2CCN(CCCNC(=O)c3ccc(NC(=O)c4cc(Cl)cc(Cl)c4)cc3)CC2)c(OC)c1 | 79% (active) | 21% | -4% | 101% (active) | inactive | inactive | inactive | inactive
35 | c1ccc2c(NCCc3cnc[nH]3)c3ccccc3nc2c1 | -1% | 20% | 6% | 91% (active) | inactive | inactive | inactive | inactive
36 | Cc1c(Cl)ccc2c(C(=O)Nc3ccncc3)cc(-c3cccnc3)nc12 | 83% (active) | 16% | -3% | 99% (active) | inactive | inactive | inactive | inactive
37 | O=C(/C=C/c1ccc(Cl)c(Cl)c1)NCCCCCN1CCC(NC(=O)c2ccc(F)cc2F)CC1 | 11% | 17% | -3% | 96% (active) | inactive | inactive | inactive | inactive
38 | O=C(Nc1cccc(-c2nn3ccccc3c2-c2ccnc(Nc3cccc(C(F)(F)F)c3)n2)c1)c1c(F)cccc1F | 91% (active) | 43% | -2% | 97% (active) | inactive | inactive | inactive | inactive
39 | NC(N)=Nc1ccc(C(=O)O)c(O)c1 | 1% | -3% | -3% | 94% (active) | inactive | inactive | inactive | inactive
40 | O=C(Nc1ccc([N+](=O)[O-])cc1)c1nn(-c2ccccc2)cc1N=Cc1cccc(O)c1 | 37% | 10% | -5% | 98% (active) | inactive | inactive | inactive | inactive

Reference: PubChem BioAssay
